Measurements as given in PubChem BioAssay (NCATS).
Results filed as inconclusive are left out. Active and inactive are the calls of the source. Unless noted, the call rests on the fitted dose curve; in most records, active means well fitted curve in either direction with a large enough effect (not every such curve was filed as active); inconclusive means small, poorly fitted or top-dose-only effect, or another doubt; inactive means flat fitted curve, though single readings scatter.

Key:
[1] = molecular target: Lysosomal acid glucosylceramidase (Homo sapiens) (UniProt P04062); assay: Glucocerebrosidase-p2 (AID 348; in the data active means potency below about 10 µM; further: potency means the concentration at half of the fitted maximal effect); conditions: purified GBA, blue fluorogenic substrate, 40 min
In short: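 Compounds titrated from 0.6 nM upwards against 0.2 nM enzyme in pH 5.9 citric acid/KH2PO4, taurocholate, tween-20; blue fluorogenic substrate 80 uM, 40 min room temperature, stopped and read Ex 365/Em 440 for AC50.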

[2] = AP1 Signaling Pathway (AID 357); conditions: ME-180 AP-1-bla reporter, EGF-induced, beta-lactamase ratio, 5 h; at 7.69 µM (top of the series) unless noted; further: on the % scale 0 is the no-effect control and ±100 the full control effect
In short: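 AP-1-bla ME-180 cells with beta-lactamase reporter under AP-1 response element, stimulated with EC50 EGF; compounds titrated, 5 hours at 37 degrees Celsius. CCF4 read at 460/530 nm ratio; positive and negative modulators judged by AC50.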

[3] = molecular target: Cytochrome P450 1A2 (Homo sapiens) (UniProt P05177); assay: p450-cyp1a2 (AID 410; calls by dose curve;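 further: -100% = full effect of reference inhibitor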); conditions: recombinant CYP1A2, luciferin-ME demethylation, luminescence; series mostly up to 11.4 µM
In short: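 20nM CYP1A2 with 100uM Luciferin-ME (at Km) in 100mM KPO4; compound preincubated 10 min, NADPH regeneration added, 60 min at room temperature. Luciferin quantified by luminescence after detection reagent; normalized to 57 uM furafylline.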

[4] = NFAT Signaling Pathway (AID 444); conditions: Jurkat NFAT-bla M1, carbachol, beta-lactamase ratio, 5 h; at 7.69 µM (top of the series) unless noted;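 further: carbachol stimulus at about its EC50 of 1 µM final; on the % scale 0 is the no-effect control and ±100 the full control effect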
In short: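 Read-out: CCF4 FRET ratio (460 nm/530 nm) after 1 h RT dye loading, used for %activity and AC50 from titration series. Cells: Jurkat NFAT-β-lactamase/M1 line, treated with compound plus 1 uM carbachol for 5 h, 37 °C.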

[5] = Stat Signaling Pathway (AID 446); conditions: ME-180 SIE beta-lactamase reporter, IL-6 stimulated, 5 h; at 7.69 µM (top of the series) unless noted;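 further: ME-180 cervical cancer cells given 40 pM IL-6 alongside compound; SIE-controlled beta-lactamase reporter measured as 460/530 nm FRET emission ratio; on the % scale 0 is the no-effect control and ±100 the full control effect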
In short: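 ME-180 cells carrying a SIE-driven beta-lactamase reporter are stimulated with 40 pM IL-6 for 5 h at 37C in the presence of compound. The 460/530 nm FRET substrate ratio is read after 2.5 h at RT. Data are normalised to 300 pM IL-6 and to 125 nM JAK inhibitor controls.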

[6] = molecular target: Mitogen-activated protein kinase 10 (Mus musculus) (UniProt Q61831); assay: JNK3 AlphaScreen Assay (AID 530); conditions: JNK3 lysate, c-Jun phosphorylation; series mostly up to 57.1 µM;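 further: kinase came from lysate of stimulated human HepG2 cells; signal reports phosphorylation of biotinylated GST-cJun 1-79 at Ser73 with 10 µM ATP; on the % scale 0 is the no-effect control and ±100 the full control effect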
In short: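 Compound titrations were preincubated 15 minutes at room temperature with substrate, antibody and pre-activated JNK3-containing HepG2 lysate. Reactions were started with 10 uM ATP and stopped with EDTA-containing bead buffer for AlphaScreen detection.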

[7] = molecular target: 3',5'-cyclic-AMP phosphodiesterase 4B (Homo sapiens) (UniProt Q07343); assay: qHTS Assay for Inhibitors of PDE-IV (AID 607; active means well fitted activation curve with a large enough effect in the main read-out, with a control signal flat, not every such curve was filed as active; further: % of control where 0% means no effect); conditions: HEK293 ACTOne CNG channel cells, membrane potential fluorescence; series mostly up to 22.9 µM
In short: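 HEK293 ACTOne cells with CNG channel (1000/well), endogenous PDE4; membrane potential dye, compounds up to 22.9 uM final. Fluorescence Ex 535/Em 590; RO 20-1724 (100 uM final) as reference.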

Chain of Cytochrome P450 1A2 (Homo sapiens) (P05177 whole entry, looked up): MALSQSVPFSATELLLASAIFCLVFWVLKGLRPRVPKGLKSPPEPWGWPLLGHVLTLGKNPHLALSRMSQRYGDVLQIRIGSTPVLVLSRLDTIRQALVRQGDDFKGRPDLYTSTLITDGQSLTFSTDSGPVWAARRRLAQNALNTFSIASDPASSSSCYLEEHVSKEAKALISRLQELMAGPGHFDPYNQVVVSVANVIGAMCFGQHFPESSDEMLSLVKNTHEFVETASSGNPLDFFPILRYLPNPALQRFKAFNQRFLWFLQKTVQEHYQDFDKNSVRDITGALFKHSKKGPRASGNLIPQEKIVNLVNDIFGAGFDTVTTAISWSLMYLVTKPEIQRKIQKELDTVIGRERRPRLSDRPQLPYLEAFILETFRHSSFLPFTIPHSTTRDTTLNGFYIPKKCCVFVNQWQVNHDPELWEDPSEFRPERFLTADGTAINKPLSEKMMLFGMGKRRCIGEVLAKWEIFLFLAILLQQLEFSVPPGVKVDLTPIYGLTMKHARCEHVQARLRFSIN
Chain of Lysosomal acid glucosylceramidase (Homo sapiens) (P04062 whole entry, looked up): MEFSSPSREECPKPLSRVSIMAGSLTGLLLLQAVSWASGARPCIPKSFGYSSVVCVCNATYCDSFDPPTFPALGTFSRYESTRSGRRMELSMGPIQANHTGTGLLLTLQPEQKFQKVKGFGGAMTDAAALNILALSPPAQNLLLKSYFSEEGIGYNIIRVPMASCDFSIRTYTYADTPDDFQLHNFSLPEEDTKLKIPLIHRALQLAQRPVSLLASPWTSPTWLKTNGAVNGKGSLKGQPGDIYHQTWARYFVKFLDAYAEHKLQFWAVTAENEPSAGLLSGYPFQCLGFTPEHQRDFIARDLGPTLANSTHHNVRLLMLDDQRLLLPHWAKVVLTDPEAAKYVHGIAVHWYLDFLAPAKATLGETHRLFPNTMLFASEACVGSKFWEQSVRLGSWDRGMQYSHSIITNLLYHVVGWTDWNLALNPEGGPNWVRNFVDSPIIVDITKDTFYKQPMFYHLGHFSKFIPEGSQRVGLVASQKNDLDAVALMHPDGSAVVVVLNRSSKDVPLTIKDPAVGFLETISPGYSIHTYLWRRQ
Chain of 3',5'-cyclic-AMP phosphodiesterase 4B (Homo sapiens) (Q07343 whole entry, looked up): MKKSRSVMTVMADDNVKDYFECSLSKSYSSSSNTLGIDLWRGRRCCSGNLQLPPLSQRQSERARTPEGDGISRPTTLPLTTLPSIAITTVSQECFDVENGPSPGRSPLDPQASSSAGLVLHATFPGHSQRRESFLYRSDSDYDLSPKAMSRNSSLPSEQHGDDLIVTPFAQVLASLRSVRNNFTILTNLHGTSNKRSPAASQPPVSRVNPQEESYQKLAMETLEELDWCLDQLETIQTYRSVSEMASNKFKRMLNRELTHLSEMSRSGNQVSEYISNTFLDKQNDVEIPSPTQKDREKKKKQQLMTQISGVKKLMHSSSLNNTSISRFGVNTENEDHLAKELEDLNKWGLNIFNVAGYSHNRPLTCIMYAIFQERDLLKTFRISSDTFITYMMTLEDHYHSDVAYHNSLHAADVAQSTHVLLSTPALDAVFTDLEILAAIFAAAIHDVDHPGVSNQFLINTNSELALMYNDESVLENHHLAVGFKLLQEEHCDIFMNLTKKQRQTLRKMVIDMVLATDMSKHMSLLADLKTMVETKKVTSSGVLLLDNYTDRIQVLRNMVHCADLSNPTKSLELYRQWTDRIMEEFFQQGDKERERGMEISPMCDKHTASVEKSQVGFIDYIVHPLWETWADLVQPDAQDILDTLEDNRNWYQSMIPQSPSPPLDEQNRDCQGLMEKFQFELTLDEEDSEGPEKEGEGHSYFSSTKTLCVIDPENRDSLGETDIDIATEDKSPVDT

O=S(=O)(O)/C(=C\c1ccccc1)c1ccccc1 (tested in a mixture with another compound)
inactive: Potency [1] > 11.4 µM | activity change, negative = inhibition [2] 4.77% | activity change, negative = inhibition [3] -29% [at 2.29 µM] | activity change, negative = inhibition [4] 11.5% | activity, negative = inhibition [5] 7.2% | activity change, negative = inhibition [6] 4.57% [at 11.4 µM] | outcome [7]
